Measured values as given in PubChem BioAssay (Tox21).
Where “and” joins values, the source holds several entries; their conditions need not be identical. Identical values can stand only once. Inconclusive results are not listed. Calls of active or inactive are those of the source. Unless noted, the call rests on the fitted dose curve; in most records, active means well fitted curve in the direction sought with a large enough effect in the repeat runs; inconclusive means weak or mixed curves; inactive means no such curve, though single readings can be large; an effect the other way counts as inactive or inconclusive.

Assays:
[1] = qHTS assay for small molecule agonists of the p53 signaling pathway (AID 651631; calls by dose curve; further: nearly all actives have a fitted effect of over 15% in size; further: potency means the concentration at half of the fitted maximal effect)
In short: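 p53RE-bla HCT-116 cells; compounds 16 h, 37 °C; LiveBLAzer B/G FRET substrate 2 h RT; fluorescence intensity read-out, qHTS format.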

[2] = qHTS assay for small molecules that induce genotoxicity in human embryonic kidney cells expressing luciferase-tagged ATAD5 (AID 651632); further: nearly all actives have a fitted effect of over 15% in size; further: potency means the concentration at half of the fitted maximal effect
In short: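 HEK293T cells carrying luciferase-tagged ATAD5 were given compound or DMSO vehicle and incubated 16 hr at 37C, 5% CO2. Luciferase activity was read after 30 min at room temperature with Amplite; a rise signals genotoxic stress.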

[3] = qHTS assay for small molecule agonists of the p53 signaling pathway - cell viability (AID 651633; calls by dose curve; further: nearly all actives have a fitted effect of over 30% in size; further: potency means the concentration at half of the fitted maximal effect)
In short: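 Viability counter-read: CellTiter-Glo luminescence (30 min, room temperature) in the same p53RE-bla plates. These plates had been exposed to compounds for 16 h at 37 C.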

[4] = qHTS assay for small molecules that induce genotoxicity in human embryonic kidney cells expressing luciferase-tagged ATAD5 - cell viability (AID 651634; calls by dose curve; further: nearly all actives have a fitted effect of over 25% in size; further: potency means the concentration at half of the fitted maximal effect)
In short: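 HEK293T cells carrying luciferase-tagged ATAD5, 2,000 cells/well, exposed to compound for 15.5 hr at 37C. Viability read as live-cell protease activity by CellTiter-Fluor fluorescence after 30 min at 37C.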

[5] = qHTS assay for small molecule disruptors of the mitochondrial membrane potential - cell viability (AID 720634; calls by dose curve;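 further: human HepG2 liver cancer cells; series mostly up to about 83 µM; nearly all actives have a fitted effect of over 20% in size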)
In short: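 HepG2 cells, 2,000 per well, attached overnight, then treated 1 hr at 37 C, 5% CO2. Viability read as ATP by CellTiter-Glo luminescence after 30 min at room temperature. Read in the same wells as the m-MPI membrane-potential dye assay.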

[6] = qHTS assay for small molecule disruptors of the mitochondrial membrane potential (AID 720635); further: potency means the concentration at half of the fitted maximal effect
In short: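 Mitochondrial membrane potential tracked with Mito-MPS dye, red aggregates (ex 540/em 590 nm) against green monomers (ex 490/em 535 nm). Compound treatment 1 hr at 37C, dye 30 min in HepG2.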

[7] = qHTS assay to test for compound auto fluorescence at 590 nm (red) in HepG2 cells (AID 720674)
In short: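 1 hr compound incubation on HepG2 cells, 37 C, 5% CO2; plate read ex 540 nm / em 590 nm; intensities reported as Rose Bengal sodium equivalents.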

[8] = qHTS assay to test for compound auto fluorescence at 535 nm (green) in HepG2 cells (AID 720675)
[9] = qHTS assay to test for compound auto fluorescence at 460 nm (blue) in HEK293 cells (AID 720678)
In short: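 After cell attachment (4-5 hr, 37C), compounds were pinned onto HEK293 monolayers in 10% dialyzed FBS medium. The blue channel (405/460 nm) was read following overnight culture. Equivalency was calculated against triamterene.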

[10] = qHTS assay to test for compound auto fluorescence at 590 nm (red) in HEK293 cells (AID 720679)
In short: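 Plates of HEK293 cells (10% dialyzed FBS) are treated with 23 nL compound or DMSO vehicle after a 4-5 hr attachment period, incubated overnight at 37C, and read for red fluorescence at 540/590nm.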

Measured: Potency

CCCCCCCCCCCCCCCCCCOP(=O)([O-])OC1CC[N+](C)(C)CC1
inactive: [1] | [2] | [3] | [4] | [5] | [6] | [7] | [8] | [9] | [10]

NC[C@@H]1O[C@H](O[C@H]2[C@@H](O)[C@H](O[C@@H]3[C@@H](O)[C@H](N)C[C@H](N)[C@H]3O[C@H]3O[C@H](CO)[C@@H](O)[C@H](O)[C@H]3N)O[C@@H]2CO)[C@H](N)[C@@H](O)[C@@H]1O
inactive: [1] | [2] | [3] | [4] | [5] | [6] | [7] | [8] | [9] | [10]

CNC[C@@H]1CC[C@@H](N)[C@@H](O[C@H]2[C@H](O)[C@@H](O[C@H]3OC[C@](C)(O)[C@H](NC)[C@H]3O)[C@H](N)C[C@@H]2N)O1
inactive: [1] | [2] | [3] | [4] | [5] | [6] | [7] | [8] | [9] | [10]

COC(=O)CCC(=O)CN
inactive: [1] | [2] | [3] | [4] | [5] | [6] | [7] | [8] | [9] | [10]

COC1=C(C(=O)O)N2C(=O)[C@@H](NC(=O)[C@H](N)C3=CCC=CC3)[C@H]2SC1
inactive: [1] | [2] | [3] | [4] | [5] | [6] | [7] | [8] | [9] | [10]

CC[N+](C)(C)Cc1ccccc1Br
inactive: [1] | [2] | [3] | [4] | [5] | [6] | [7] | [8] | [9] | [10]

Cc1cc(-n2c(=O)[nH]c(=O)n(C)c2=O)ccc1Oc1ccc(S(=O)(=O)C(F)(F)F)cc1
inactive: [1] | [2] | [3] | [4] | [5] | [6] | [7] | [8] | [9] | [10]

CC1(C)S[C@@H]2[C@H](NC(=O)Cc3ccccc3)C(=O)N2[C@H]1C(=O)O
inactive: [1] | [2] | [3] | [4] | [5] | [6] | [7] | [8] | [9] | [10]

O=C(OCCO)c1ccccc1O
inactive: [1] | [2] | [3] | [4] | [5] | [6] | [7] | [9] | [10]

OC[C@H]1O[C@@H](O[C@H]2[C@H](O)[C@@H](O)[C@H](O)O[C@@H]2CO)[C@H](O)[C@@H](O)[C@@H]1O
inactive: [1] | [2] | [3] | [4] | [5] | [7] | [8] | [9]

COc1ccc(CCNCC(O)COc2cccc(C)c2)cc1OC (configuration not stated)
inactive: [1] | [2] | [3] | [4] | [5] | [6] | [7] | [8] | [9] | [10]

CCOC(=O)[C@H](CCc1ccccc1)N[C@@H](C)C(=O)N1CC2(C[C@H]1C(=O)O)SCCS2
inactive: [1] | [2] | [3] | [4] | [5] | [6] | [7] | [8] | [9] | [10]

O.O=C([O-])CC([S-])C(=O)[O-].[Au+].[Na+].[Na+] (configuration not stated)
inactive: [1] | [2] | [3] | [4] | [5] | [6] | [7] | [8] | [9] | [10]

CCC(CN)CC(C)CCNCC(O)CNCC(C)CC(CC)CN (configuration not stated)
inactive: [1] | [2] | [3] | [4] | [5] | [6] | [7] | [8] | [9] | [10]

Cn1nnnc1SCC1=C(C(=O)O)N2C(=O)[C@@H](NC(=O)[C@H](OC=O)c3ccccc3)[C@H]2SC1
inactive: [1] | [2] | [3] | [4] | [5] | [6] | [7] | [8] | [9] | [10]

O=C(/C=C/c1cccc(F)c1)NC1CC1
inactive: [1] | [2] | [3] | [4] | [5] | [6] | [7] | [8] | [9] | [10]

CCOC(=O)[C@H](CCc1ccccc1)N[C@H]1CCCN2CCC[C@@H](C(=O)O)N2C1=O
inactive: [1] | [2] | [3] | [4] | [5] | [6] | [7] | [9] | [10]

C#CCC(Cc1cnc2nc(N)nc(N)c2n1)c1ccc(C(=O)N[C@@H](CCC(=O)O)C(=O)O)cc1 (some centres not stated)
inactive: [2] | [5] | [6] | [7] | [8] | [10]
active: [1] 266 nM | [3] 0.266 µM | [4] 211 nM

CC(=O)[C@]1(O)Cc2c(O)c3c(c(O)c2[C@@H](O[C@H]2C[C@H](N)[C@H](O)[C@H](C)O2)C1)C(=O)c1c(O)cccc1C3=O
active: [1] 944 nM and 2.37 µM | [2] 750 nM and 944 nM | [4] 10.6 µM and 11.9 µM | [6] 441 nM and 5.31 µM
inactive: [3] | [5] | [7] | [9] | [10]

O=C1O[C@H]2[C@H](O)[C@@H]1OC(O)[C@H]2O (some centres not stated)
inactive: [1] | [2] | [3] | [4] | [5] | [6] | [7] | [9]

CCCCOC(=O)C(=O)Nc1cccc(-c2nn[nH]n2)c1
inactive: [1] | [2] | [3] | [4] | [5] | [6] | [7] | [8] | [9] | [10]

CS(=O)(=O)OCCCNCCCOS(C)(=O)=O
inactive: [1] | [2] | [3] | [4] | [5] | [6] | [7] | [9] | [10]

CS(=O)(=O)NC(=O)CCC/C=C\C[C@H]1C(=O)C[C@@H](O)[C@@H]1/C=C/[C@H](O)COc1ccccc1
inactive: [1] | [2] | [3] | [4] | [5] | [6] | [7] | [9] | [10]

CCCC(=O)O[C@]1(C(=O)COC(=O)CC)[C@@H](C)C[C@H]2[C@@H]3CCC4=CC(=O)C=C[C@]4(C)[C@@]3(F)[C@@H](O)C[C@@]21C
active: [6] 26.6 µM
inactive: [1] | [2] | [3] | [4] | [5] | [7] | [8] | [9] | [10]

O=C(O[C@H]1CN2CCC1CC2)N1CCc2ccccc2[C@@H]1c1ccccc1
inactive: [1] | [2] | [3] | [4] | [5] | [7] | [8] | [9]

N[C@@H](C(=O)N[C@@H]1C(=O)N2C(C(=O)O)=C(CSc3cn[nH]n3)CS[C@H]12)c1ccc(O)cc1
inactive: [1] | [2] | [3] | [4] | [5] | [6] | [7] | [8] | [9] | [10]

CCCC(CCC)C(N)=O
inactive: [1] | [2] | [3] | [4] | [5] | [6] | [7] | [9] | [10]

CCN(CC)CCOC(=O)c1ccc(N)cc1Cl
inactive: [1] | [2] | [3] | [4] | [5] | [6] | [7] | [8] | [9] | [10]

CC(C)CN(C[C@@H](O)[C@H](Cc1ccccc1)NC(=O)O[C@H]1CO[C@H]2OCC[C@H]21)S(=O)(=O)c1ccc(N)cc1
inactive: [1] | [2] | [3] | [4] | [5] | [6] | [7] | [8] | [9] | [10]

C[C@@H]1C/C=C/C=C/C=C/C=C/[C@H](O[C@@H]2O[C@H](C)[C@@H](O)[C@H](N)[C@@H]2O)C[C@@H]2O[C@](O)(C[C@@H](O)C[C@H]3O[C@@H]3/C=C/C(=O)O1)C[C@H](O)[C@H]2C(=O)O
inactive: [1] | [2] | [3] | [4] | [5] | [6] | [7] | [8] | [9] | [10]

O=C(NCCNCC(O)COc1ccc(O)cc1)N1CCOCC1 (configuration not stated)
inactive: [1] | [2] | [3] | [4] | [5] | [6] | [7] | [8] | [9] | [10]

c1cnc2cc3c(cc2n1)[C@@H]1CNC[C@H]3C1
inactive: [1] | [2] | [3] | [4] | [5] | [6] | [7] | [8] | [9] | [10]

NC(=O)Oc1ccc(Cc2ccccc2)cc1
active: [6] 21.1 µM
inactive: [1] | [2] | [3] | [4] | [5] | [7] | [8] | [9] | [10]

N[C@@H](C(=O)N[C@@H]1C(=O)N2C(C(=O)O)=C(Cl)CC[C@H]12)c1ccccc1
inactive: [1] | [2] | [3] | [4] | [5] | [6] | [7] | [8] | [9] | [10]

OC[C@@H](O)C(O)[C@H](O)CO
inactive: [1] | [2] | [3] | [4] | [5] | [6] | [7] | [8] | [9] | [10]

CCNC(=O)[C@@H]1CCCN1C(=O)[C@H](CCCN=C(N)N)NC(=O)[C@H](CC(C)C)NC(=O)[C@@H](CC(C)C)NC(=O)[C@H](Cc1ccc(O)cc1)NC(=O)[C@H](CO)NC(=O)[C@H](Cc1c[nH]c2ccccc12)NC(=O)[C@H](Cc1cnc[nH]1)NC(=O)[C@@H]1CCC(=O)N1
inactive: [1] | [2] | [3] | [4] | [5] | [6] | [7] | [8] | [9] | [10]

C=C1/C(=C\C=C2/CCC[C@]3(C)[C@@H]([C@H](C)OCCC(C)(C)O)CC[C@@H]23)C[C@@H](O)C[C@@H]1O
active: [1] 11900 nM
inactive: [2] | [3] | [4] | [5] | [6] | [7] | [8] | [9] | [10]
